# Results from PubChem BioAssay AID463173 (ICCB-Longwood Screening Facility, Harvard Medical School, 2010).
# Among all 52,000 compounds or so, about 4,300 (8.3%) were called active. Shown is part of a subset that was picked to be rich in actives. Unmarked numbers belong to inactive results. No stated cut-off is given here; in the data, active means survival mostly below about 52% (no sharp cut-off); inactive means mostly above about 56%.
# Test system: DeltatarO mutant
# Experiment: S. aureus survival, RN4220 and DeltatarO strains – OD600, teichoic acid synthesis inhibitors, primary screen (AID 463173)
# Conditions: S. aureus RN4220 wild type/DeltatarO growth, OD600, 18 h, hits give low values, screened at 18.75 µg/mL (by protocol)
row,Structure (SMILES),survival
1,Cc1ccc(CN2C(=O)C(=O)c3cc(Br)cc(C)c32)cc1,31% (active)
2,COc1ccc(S(=O)(=O)N2CCN(Cc3nc4ccc(C)cc4o3)CC2)cc1OC,84%
3,C=CCc1cccc2cc(C(=O)Nc3cccc(Cl)c3)c(=O)oc12,79%
4,O=C1CCCc2cc(S(=O)(=O)NCC3CCC(C(=O)Nc4ccccc4F)CC3)ccc2N1 (stereo not drawn),93%
5,O=C(O)CCC(=O)Nc1ccc2c(c1)oc1ccccc12,86%
6,Cc1cccc(C)c1NC(=O)C(c1ccccc1)N(Cc1ccco1)C(=O)Cn1nnc2ccccc21 (stereo not drawn),74%
7,CCc1ccccc1NC(=O)C(=O)c1cc(C)n(-c2ccccc2F)c1C,87%
8,COc1cc(OC)c(NC(=O)c2ccc3c(Cl)c4c(nc3c2)CCCC4)cc1Cl,85%
9,O=C(CCS(=O)(=O)c1nc(-c2ccc3c(c2)OCO3)cc(C(F)(F)F)n1)Nc1ccc(F)c(Cl)c1,23% (active)
10,COc1ccc(CNC(=O)Cn2ncc3c(=O)oc4ccccc4c32)c(OC)c1,89%
11,COc1ccc2c(c1)c1c(c(=O)n(-c3cccc(C)c3)c(=O)n1Cc1cccc(Cl)c1)n2C,84%
12,CCOC(=O)c1nc(Nc2ccccc2OC)c2ccccc2n1,44% (active)
13,O=C(Nc1c(C(=O)N2CCN(c3ccccc3F)CC2)oc2ccccc12)c1ccccc1F,75%
14,COc1cccc(/C=C/c2nc(C#N)c(NCCc3ccccc3)o2)c1,90%
15,CCc1ccc(CNC(=O)CN(c2ccc(C)cc2)S(=O)(=O)N(C)C)cc1,76%
16,CCOc1ccc(-c2cc(C)n3nc(C(=O)Nc4cc(Cl)ccc4O)cc3n2)cc1,62%
17,Cc1cccc(OCC(=O)Nc2ccc3nc(SCc4ccccc4)sc3c2)c1,112%
18,CC(=O)c1ccccc1OCC(O)Cn1c(CO)nc2ccccc21 (stereo not drawn),59%
19,CCOc1ccc(NC(=O)c2ccc3c(c2)CCN3S(=O)(=O)CC)cc1,48%
20,CC1=C(c2ccc(C)cc2)S(=O)(=O)NC1=NCCCN1CCN(c2ccc(F)cc2)CC1,69%
21,COc1cccc(-c2cc(C(F)(F)F)nc(NCc3ccc(F)cc3)n2)c1,4% (active)
22,COc1cccc(C(=O)Oc2c(Sc3ccc(C)cc3)c(C)nn2C(C)(C)C)c1OC,21% (active)
23,O=c1c2c3c(sc2nnn1CCCCOc1ccc(Cl)cc1)CCCC3,108%
24,Cc1cc(C)cc(NC(=O)Cn2cc(C(=O)c3cccs3)c3ccccc32)c1,60%

row,Structure (SMILES),survival
1,COc1ccccc1CNC(=O)Cn1nc(C)n2cccc2c1=O,94%
2,Cc1ccc(Cl)cc1NC(=O)CCC(=O)N1CC(C)Sc2ccccc21 (stereo not drawn),44% (active)
3,N=c1n(CCN2CCCCC2)c2ccccc2n1CC(O)COc1ccc(Cl)cc1Cl (stereo not drawn),-16% (active)
4,CCOc1ccc(CNC(=O)CSc2nnc(C)c3c(C)n(-c4ccccc4)nc23)cc1,82%
5,Cc1cc(C)cc(NC(=O)CCc2c(C)nc3c(c2C)c(=O)n(C)c(=O)n3C)c1,64%
6,COc1ccc(NC(=O)c2ccc3c(c2)CCN3S(=O)(=O)c2ccccc2)cc1,92%
7,COc1ccc(NC(=O)CSc2nc(C)cc(C)c2C(=O)Nc2ccccc2OC)cc1,51%
8,COc1ccc(Cn2c(SCC(=O)NCc3ccccc3)nc3ccccc32)cc1,117%
9,Cc1ccc(S(=O)(=O)NC(C)(C)CN2CCCCC2)cc1,96%
10,COc1cc(C(=O)Nc2nc3c(s2)Cc2c(Br)ccc(OC)c2-3)cc(OC)c1OC,36% (active)
11,CCc1nn2c(=O)cc(COC(=O)c3ccc(NC(=O)CCc4ccccc4)cc3)nc2s1,99%
12,COc1ccc(S(=O)(=O)N2CCC(c3nnnn3-c3ccccc3)CC2)cc1OC,80%
13,COc1ccc(-c2nc(CS(=O)CC(=O)NCc3ccccc3Cl)c(C)o2)cc1OC (stereo not drawn),72%
14,CCS(=O)(=O)c1ncc(Cl)c(C(=O)N(Cc2ccccc2)Cc2ccco2)n1,52%
15,O=C(CSc1nc2c([nH]c3ccccc32)c(=O)n1-c1cccc(Cl)c1)c1ccccc1,47% (active)
16,COc1ccc(N2CCN(Cc3nc4c(c(=O)[nH]c(=O)n4C)n3Cc3ccccc3F)CC2)cc1,119%
17,CC(C)(C)OC(=O)N1CC2C(C1)C2NC(=O)c1nsc(Cl)c1Cl (stereo not drawn),82%
18,N#C/C(=C\c1ccc(-c2ccccc2)o1)C(=O)Nc1ccccc1,90%
19,Cc1ccc(Nc2nc3ccccc3nc2-n2nc(C)cc2C)c(Cl)c1,70%
20,CC(C)c1ccc2c(c1)NC(c1ccncc1)=NC(c1cccs1)=N2,72%
21,O=C(CSCc1nc2cccnc2n1C1CCCCC1)NCc1cccc(Br)c1,105%
22,Cc1ccccc1CCNC(=O)c1cc2cc(S(=O)(=O)N3CCCCC3)ccc2n1C,20% (active)
23,Oc1ccc(Br)cc1C1CC(c2ccccc2)=NC(c2ccco2)N1 (stereo not drawn),1% (active)
24,CCSc1nnc(C2CCCN(CC(=O)NC3CCCCC3C)C2)n1CC (stereo not drawn),74%
